The source of these data is ChEMBL document CHEMBL2218924, “A broad activity screen in support of a chemogenomic map for kinase signalling research and drug discovery” (Biochem J, 2013).

Assay [1] has as its target T1, Ephrin type-A receptor 3 (Homo sapiens) (UniProt P29320).
T1 sequence (whole entry): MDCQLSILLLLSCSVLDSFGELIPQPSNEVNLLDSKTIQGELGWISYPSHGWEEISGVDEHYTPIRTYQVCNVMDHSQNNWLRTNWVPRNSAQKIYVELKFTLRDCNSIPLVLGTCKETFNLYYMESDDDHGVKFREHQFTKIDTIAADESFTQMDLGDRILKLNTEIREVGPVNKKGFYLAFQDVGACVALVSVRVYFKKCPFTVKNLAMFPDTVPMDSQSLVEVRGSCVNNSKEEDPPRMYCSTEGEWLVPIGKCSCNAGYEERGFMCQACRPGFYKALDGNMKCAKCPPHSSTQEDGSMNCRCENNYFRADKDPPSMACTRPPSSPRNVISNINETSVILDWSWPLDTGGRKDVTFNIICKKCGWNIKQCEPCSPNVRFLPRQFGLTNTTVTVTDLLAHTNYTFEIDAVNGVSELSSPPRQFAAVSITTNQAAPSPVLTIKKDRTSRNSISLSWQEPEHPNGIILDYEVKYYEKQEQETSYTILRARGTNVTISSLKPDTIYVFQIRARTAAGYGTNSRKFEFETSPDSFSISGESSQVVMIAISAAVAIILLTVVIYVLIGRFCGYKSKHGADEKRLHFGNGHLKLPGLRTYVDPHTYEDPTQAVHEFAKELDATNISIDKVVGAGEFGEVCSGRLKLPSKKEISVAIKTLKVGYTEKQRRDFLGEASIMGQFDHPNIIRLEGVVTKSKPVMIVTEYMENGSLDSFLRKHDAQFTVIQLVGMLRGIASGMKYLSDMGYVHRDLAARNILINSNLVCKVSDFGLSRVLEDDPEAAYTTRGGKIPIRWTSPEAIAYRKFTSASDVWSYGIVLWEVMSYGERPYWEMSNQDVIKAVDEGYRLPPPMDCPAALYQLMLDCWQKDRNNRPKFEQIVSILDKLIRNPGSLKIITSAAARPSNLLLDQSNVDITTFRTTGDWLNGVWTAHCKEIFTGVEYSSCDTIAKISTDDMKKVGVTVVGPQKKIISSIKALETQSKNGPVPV
The note with it: at 10 µM.

In assay [2] the target is Ephrin type-A receptor 4 (Homo sapiens) (UniProt P54764). The following applies: at 1 µM.
Assay [3] shares this target. The following applies: at 10 µM.
Assay [4] deals with Ephrin type-A receptor 5 (Homo sapiens) (UniProt P54756). The note with it: at 1 µM.
The target is the same in assay [5]. The note with it: at 10 µM.
In assay [6] the target is Ephrin type-A receptor 7 (Homo sapiens) (UniProt Q15375). The following applies: at 1 µM.
The target of assay [7] is T2, Ephrin type-A receptor 8 (Homo sapiens) (UniProt P29322).
T2 sequence (whole entry): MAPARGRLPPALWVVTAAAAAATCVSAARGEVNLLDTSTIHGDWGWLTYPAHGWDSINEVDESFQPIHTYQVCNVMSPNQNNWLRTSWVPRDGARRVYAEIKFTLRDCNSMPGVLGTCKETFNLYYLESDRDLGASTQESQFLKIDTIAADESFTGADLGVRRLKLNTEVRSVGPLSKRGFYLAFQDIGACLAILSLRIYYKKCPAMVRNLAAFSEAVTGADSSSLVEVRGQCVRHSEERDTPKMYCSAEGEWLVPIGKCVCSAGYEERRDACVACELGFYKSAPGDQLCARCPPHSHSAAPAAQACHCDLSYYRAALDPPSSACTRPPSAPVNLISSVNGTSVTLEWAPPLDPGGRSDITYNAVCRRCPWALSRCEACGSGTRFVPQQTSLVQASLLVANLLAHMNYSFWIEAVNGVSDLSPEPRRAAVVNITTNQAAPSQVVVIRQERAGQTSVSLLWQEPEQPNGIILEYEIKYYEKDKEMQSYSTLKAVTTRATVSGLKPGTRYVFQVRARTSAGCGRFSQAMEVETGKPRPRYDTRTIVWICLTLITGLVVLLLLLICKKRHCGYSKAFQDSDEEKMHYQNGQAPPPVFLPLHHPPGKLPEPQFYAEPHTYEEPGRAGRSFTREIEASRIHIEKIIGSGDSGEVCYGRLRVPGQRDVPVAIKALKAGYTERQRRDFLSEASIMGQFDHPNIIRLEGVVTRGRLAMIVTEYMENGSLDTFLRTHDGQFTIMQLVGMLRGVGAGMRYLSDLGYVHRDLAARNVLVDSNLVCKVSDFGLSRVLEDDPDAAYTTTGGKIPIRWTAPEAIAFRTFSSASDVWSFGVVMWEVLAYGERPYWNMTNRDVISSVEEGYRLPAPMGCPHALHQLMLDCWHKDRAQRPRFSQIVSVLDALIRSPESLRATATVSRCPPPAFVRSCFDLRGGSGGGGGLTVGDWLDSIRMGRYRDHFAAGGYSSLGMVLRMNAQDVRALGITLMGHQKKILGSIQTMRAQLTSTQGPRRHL
The following applies: at 10 µM.

The target in assay [8] is Ephrin type-A receptor 7 (Homo sapiens) (UniProt Q15375). The following applies: at 10 µM.
Assay [9] concerns the target T2, Ephrin type-A receptor 8 (Homo sapiens). The note with it: at 1 µM.
Assay [10] has as its target T3, Ephrin type-B receptor 1 (Homo sapiens) (UniProt P54762).
T3 sequence (whole entry): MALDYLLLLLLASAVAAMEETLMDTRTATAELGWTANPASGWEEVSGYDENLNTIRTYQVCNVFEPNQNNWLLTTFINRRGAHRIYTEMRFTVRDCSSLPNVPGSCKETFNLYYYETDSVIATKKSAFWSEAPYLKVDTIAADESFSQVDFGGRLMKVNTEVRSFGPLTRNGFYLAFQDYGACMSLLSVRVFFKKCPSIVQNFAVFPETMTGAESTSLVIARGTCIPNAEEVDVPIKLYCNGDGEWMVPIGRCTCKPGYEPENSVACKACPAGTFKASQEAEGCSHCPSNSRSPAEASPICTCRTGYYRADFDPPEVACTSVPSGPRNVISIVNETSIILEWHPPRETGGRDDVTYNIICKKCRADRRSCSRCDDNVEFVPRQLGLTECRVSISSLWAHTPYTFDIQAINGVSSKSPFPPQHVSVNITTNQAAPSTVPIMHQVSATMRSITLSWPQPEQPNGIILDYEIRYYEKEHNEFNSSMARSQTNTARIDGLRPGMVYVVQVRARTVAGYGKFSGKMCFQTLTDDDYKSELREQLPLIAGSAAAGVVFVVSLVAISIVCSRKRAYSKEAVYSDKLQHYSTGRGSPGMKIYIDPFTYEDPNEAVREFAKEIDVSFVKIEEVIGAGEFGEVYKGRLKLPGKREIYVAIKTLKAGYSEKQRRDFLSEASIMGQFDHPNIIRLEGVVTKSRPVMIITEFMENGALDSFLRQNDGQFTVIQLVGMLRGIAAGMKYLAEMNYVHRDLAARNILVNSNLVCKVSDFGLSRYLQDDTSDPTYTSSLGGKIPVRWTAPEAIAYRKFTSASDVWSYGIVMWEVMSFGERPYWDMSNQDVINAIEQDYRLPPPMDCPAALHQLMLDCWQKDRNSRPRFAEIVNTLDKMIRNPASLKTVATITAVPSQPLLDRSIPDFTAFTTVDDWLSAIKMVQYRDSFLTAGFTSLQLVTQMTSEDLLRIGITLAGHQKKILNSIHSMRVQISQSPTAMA
The following applies: at 1 µM.

Ephrin type-A receptor 7 (Homo sapiens), sequence (Q15375 28-998 limits assumed): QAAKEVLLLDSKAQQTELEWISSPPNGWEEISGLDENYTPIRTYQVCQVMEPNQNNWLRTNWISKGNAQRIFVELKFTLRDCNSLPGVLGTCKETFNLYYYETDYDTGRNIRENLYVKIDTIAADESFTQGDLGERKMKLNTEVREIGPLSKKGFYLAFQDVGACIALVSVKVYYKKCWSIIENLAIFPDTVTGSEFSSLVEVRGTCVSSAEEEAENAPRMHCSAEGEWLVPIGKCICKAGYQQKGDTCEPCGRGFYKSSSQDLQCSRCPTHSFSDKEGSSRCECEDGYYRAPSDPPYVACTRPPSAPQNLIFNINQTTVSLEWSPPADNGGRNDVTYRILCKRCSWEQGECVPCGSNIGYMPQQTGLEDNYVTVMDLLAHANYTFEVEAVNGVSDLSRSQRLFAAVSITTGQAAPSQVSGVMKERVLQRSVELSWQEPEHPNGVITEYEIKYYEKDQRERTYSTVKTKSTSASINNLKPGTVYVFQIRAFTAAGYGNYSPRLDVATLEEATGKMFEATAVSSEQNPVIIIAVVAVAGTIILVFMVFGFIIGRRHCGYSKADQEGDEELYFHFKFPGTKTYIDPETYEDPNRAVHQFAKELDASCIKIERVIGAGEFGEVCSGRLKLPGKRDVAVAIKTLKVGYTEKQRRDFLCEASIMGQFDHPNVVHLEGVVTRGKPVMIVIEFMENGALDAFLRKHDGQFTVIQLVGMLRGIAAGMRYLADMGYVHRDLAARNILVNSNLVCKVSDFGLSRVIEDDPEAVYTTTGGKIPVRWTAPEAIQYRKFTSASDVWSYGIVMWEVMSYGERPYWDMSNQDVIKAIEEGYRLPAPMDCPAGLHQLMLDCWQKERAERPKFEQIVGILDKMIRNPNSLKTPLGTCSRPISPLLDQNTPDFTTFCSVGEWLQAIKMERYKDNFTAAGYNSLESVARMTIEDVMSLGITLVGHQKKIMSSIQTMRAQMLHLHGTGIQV
Ephrin type-A receptor 5 (Homo sapiens), sequence (P54756 whole entry): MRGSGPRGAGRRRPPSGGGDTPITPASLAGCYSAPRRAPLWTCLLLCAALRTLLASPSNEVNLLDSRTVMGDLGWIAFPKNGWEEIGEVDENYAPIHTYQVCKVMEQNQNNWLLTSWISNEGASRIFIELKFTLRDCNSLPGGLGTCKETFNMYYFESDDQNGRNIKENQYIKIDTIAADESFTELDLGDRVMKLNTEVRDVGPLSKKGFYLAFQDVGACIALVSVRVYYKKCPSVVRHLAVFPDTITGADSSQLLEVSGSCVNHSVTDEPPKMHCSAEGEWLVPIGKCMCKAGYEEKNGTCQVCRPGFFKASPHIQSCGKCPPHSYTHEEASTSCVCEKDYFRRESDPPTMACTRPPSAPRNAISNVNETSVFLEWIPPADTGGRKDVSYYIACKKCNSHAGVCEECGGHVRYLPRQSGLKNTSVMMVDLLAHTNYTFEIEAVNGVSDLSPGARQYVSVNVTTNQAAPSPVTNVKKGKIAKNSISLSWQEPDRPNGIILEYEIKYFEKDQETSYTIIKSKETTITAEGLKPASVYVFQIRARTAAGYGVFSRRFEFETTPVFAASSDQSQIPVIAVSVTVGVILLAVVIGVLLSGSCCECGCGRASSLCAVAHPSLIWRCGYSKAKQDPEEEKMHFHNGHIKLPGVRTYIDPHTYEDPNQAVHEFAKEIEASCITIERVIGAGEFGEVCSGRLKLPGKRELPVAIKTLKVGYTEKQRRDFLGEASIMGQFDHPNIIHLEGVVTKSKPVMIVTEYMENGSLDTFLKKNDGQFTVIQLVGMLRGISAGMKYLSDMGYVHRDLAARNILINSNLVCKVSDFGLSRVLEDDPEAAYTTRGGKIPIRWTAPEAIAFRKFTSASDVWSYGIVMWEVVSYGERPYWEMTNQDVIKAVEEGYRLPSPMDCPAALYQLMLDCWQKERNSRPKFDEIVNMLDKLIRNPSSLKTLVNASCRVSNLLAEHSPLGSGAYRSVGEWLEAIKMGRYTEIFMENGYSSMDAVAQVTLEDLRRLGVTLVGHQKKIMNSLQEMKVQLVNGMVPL
Ephrin type-A receptor 4 (Homo sapiens), sequence (P54764 whole entry): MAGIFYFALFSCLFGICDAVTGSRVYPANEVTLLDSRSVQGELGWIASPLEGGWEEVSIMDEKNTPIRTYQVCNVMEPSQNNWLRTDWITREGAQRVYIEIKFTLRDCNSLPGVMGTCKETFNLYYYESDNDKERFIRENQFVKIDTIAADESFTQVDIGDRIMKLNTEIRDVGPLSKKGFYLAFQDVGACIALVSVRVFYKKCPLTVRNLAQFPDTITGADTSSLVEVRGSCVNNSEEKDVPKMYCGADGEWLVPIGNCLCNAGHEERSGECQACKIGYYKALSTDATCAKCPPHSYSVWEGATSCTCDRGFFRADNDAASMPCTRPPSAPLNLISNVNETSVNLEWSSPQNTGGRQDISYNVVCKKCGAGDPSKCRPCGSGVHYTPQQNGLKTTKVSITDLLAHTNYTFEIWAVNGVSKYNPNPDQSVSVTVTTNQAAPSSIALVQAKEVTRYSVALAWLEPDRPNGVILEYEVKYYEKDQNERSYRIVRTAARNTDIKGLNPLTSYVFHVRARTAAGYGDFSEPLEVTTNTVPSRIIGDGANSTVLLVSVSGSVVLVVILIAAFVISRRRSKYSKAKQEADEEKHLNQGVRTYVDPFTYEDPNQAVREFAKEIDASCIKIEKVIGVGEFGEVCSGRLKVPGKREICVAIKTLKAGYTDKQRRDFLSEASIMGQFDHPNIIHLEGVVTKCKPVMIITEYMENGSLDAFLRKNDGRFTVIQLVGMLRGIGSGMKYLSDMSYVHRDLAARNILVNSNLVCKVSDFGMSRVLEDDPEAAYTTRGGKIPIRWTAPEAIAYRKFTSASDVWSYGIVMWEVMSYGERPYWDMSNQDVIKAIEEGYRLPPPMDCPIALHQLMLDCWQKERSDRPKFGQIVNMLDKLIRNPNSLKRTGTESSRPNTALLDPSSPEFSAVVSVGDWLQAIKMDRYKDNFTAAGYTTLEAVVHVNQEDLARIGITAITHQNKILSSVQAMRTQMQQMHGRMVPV

Usually residual activity stands for the signal under treatment as a percentage of the control signal. `Nc1ncnc2[nH]nc(Nc3ccc(F)cc3)c12`: the residual activity in assay [1] came out at 42%; in [2] it was 111%; in assay [3] it was 77%; in assay [4], 82%; in assay [5], 34%; in [6], 105%. Further, the residual activity in assay [7] came to 43%.

Turning to `CCCCc1c(-c2ccc(O)cc2)[nH]c2nccnc12`, the residual activity was 30% in [1]; 95% in [4]; 66% in assay [5]; 83% in assay [6]; 39% in [8]; 90% in assay [9]. The residual activity was 58% in assay [7] and 64% in assay [10].

As for `CN(C)S(=O)(=O)c1ccc2c(c1)/C(=C/c1cc3c([nH]1)CCCC3)C(=O)N2`, the residual activity was 77% in assay [1]; 92% in assay [3]; 94% in assay [6]; 79% in assay [8]; 96% in assay [9]; 85% in assay [7]. The residual activity in assay [10] was 73%.

With `O=c1cc(N2CCOCC2)oc2c1ccc1ccccc12`, the residual activity in assay [1] was 94%; in [3], 103%; in assay [4] it was 124%; in [5] it was 93%; in [6] it was 103%; in assay [8], 84%. The residual activity in assay [9] turned out to be 100%; in [7], 97%; in [10], 95%.

`O=C1Nc2ccc(Cl)cc2/C1=C/c1cc(Cl)c(O)c(Cl)c1`: the residual activity in assay [1] was determined as 54%; in assay [2], 99%; in assay [3], 90%; in assay [6], 92%; in assay [8] it was 71%; in [9], 90%. Further, the residual activity in assay [7] came to 79%; in assay [10], 94%.

Regarding `O=c1cc(N2CCNCC2)oc2c(-c3ccccc3)cccc12`, the residual activity in assay [1] is 77%; in [5], 103%; in [6], 98%; in assay [8], 88%; in assay [9], 102%; in [7], 100%. Besides, the residual activity in assay [10] was 100%.

Regarding `CCCCc1c(-c2ccc(OC)cc2)[nH]c2nccnc12`, the residual activity in assay [1] came out at 49%; in assay [2], 108%; in [3], 105%; in assay [4], 100%; in assay [5], 83%; in assay [6] it was 77%. Besides, the residual activity in assay [8] was found to be 73%; in assay [10], 61%.

In the case of `CSc1nc(-c2ccc(F)cc2)c(-c2ccnc(NC(C)c3ccccc3)c2)[nH]1` (stereo unspecified), the residual activity in [1] was 97%; in assay [2] it was 102%; in [3], 91%; in [5], 97%; in assay [8], 95%.

As to `Nc1ncnc2c1cnn2-c1ccccc1`, the residual activity was 84% in assay [1]; 97% in [3]; 88% in assay [5]; 102% in assay [6]; 97% in [8]; 100% in [9]. For the same molecule, in assay [7], the residual activity came out at 95%.

Consider `COc1cc2nccc(Oc3ccc(NC(=S)NC(=O)c4ccccc4C)cc3)c2cc1OC`, for which the residual activity in assay [1] came out at 67%; in assay [4], 91%; in assay [5], 53%; in [6], 90%; in assay [8], 56%; in assay [9] it was 75%. The results for the residual activity in assay [7] and in assay [10] were 49% and 86%, respectively.

Regarding `COc1cc2c(cc1OC)-c1n[nH]c(Nc3cccc(F)c3)c1C2`, the residual activity in assay [1] came to 42%; in assay [4] it was 103%; in assay [5], 43%; in [8], 64%; in assay [9], 69%; in assay [7], 26%. Further, in assay [10], the residual activity was found to be 83%.
